Among the data in PubChem BioAssay (EPA / NIEHS) are outcome values, retold here.

Inconclusive results are not listed. Calls of active or inactive are those of the source. Rule for the calls: active = hit-call score of the fitted dose curve at least 0.9, where 1 is the maximum; inconclusive = response in the unintended direction; inactive = score below 0.9.

human Vitamin D Receptor (VDR), VDR (gene 7421), sequence (P11473 whole entry, looked up): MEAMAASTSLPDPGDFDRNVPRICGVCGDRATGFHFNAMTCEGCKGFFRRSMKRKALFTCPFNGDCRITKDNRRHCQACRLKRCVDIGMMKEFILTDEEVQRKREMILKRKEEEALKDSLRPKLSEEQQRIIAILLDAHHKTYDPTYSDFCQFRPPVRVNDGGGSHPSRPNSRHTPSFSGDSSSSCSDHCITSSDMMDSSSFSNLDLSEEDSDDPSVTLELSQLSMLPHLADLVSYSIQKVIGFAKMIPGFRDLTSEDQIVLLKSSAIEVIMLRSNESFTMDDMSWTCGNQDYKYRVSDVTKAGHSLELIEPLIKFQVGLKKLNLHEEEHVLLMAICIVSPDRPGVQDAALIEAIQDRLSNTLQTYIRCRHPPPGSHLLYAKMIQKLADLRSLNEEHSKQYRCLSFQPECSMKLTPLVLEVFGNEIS

The assay concerns the target human Vitamin D Receptor (VDR), VDR (gene 7421) (UniProt P11473). Nature of the assay: ATG_VDR_TRANS: Attagene TRANS-FACTORIAL HepG2 Assay for human Vitamin D Receptor (VDR) (AID 2283022). How it is done:
ATG_TRANS is a cell-based, multiplexed-readout assay that uses HepG2, a human liver cell line, with measurements taken at 24 hours after chemical dosing in a 24-well plate.ATG_VDR_TRANS is one of 30 assay component(s) measured or calculated from the ATG_TRANS assay. It is designed to make measurements of mRNA induction, a form of inducible reporter, as detected with fluorescence intensity signals by Reverse transcription polymerase chain reaction (RT-PCR) and Capillary electrophoresis technology.Data from the assay component ATG_VDR_TRANS was analyzed into 1 assay endpoint. This assay endpoint, ATG_VDR_TRANS, was analyzed in the positive analysis fitting direction relative to DMSO as the negative control and baseline of activity. Using a type of inducible reporter, measures of mRNA for gain-of-signal activity can be used to understand the reporter gene at the transcription factor-level as they relate to the gene VDR. Furthermore, this assay endpoint can be referred to as a primary readout, because this assay has produced multiple assay endpoints where this one serves a reporter gene function. To generalize the intended target to other relatable targets, this assay endpoint is annotated to the nuclear receptor intended target family, where the subfamily is non-steroidal.
Human liver HepG2 cells are transiently transfected with multiple reporter transcription units (MRTUs) in 6-well plates using FuGene 6 reagent (Roche; 3 ml FuGene/1 mg DNA). The MRTU constructs are regulated by a cis-regulating element (promoter). […] A major difference between the CIS and TRANS system is that in CIS activities of endogenous TFs are measured, whereas the TRANS assay evaluates changes in activities of exogenous, chimeric NR-Gal4 proteins. […] At the end of 24 hour incubation, total RNA was isolated using TriZol reagent (Invitrogen). The isolated RNA is then reverse-transcribed using oligo(dT) primer and Mo-MLV reverse transcriptase (Invitrogen) with DNAse I (Ambion) treatment for 30 min. The one-tenth of the produced cDNA was amplified by PCR using Taq DNA polymerase (Invitrogen) and two reporter sequence-specific primers. The PCR products were fluorescently labeled by primer extension with 6-arboxyfluorescein (6-FAM) 5'-labeled reporter sequence-specific primer (2 min at 95 C, 20 s at 68 C and 10 min at 72 C) and these products were digested with 5U of HpaI (New England Biolabs) for 2h at 37 C. The fragments were purified using Qiaquick PCR columns (Qiagen), analyzed on an ABI 3130xL genetic analyzer (Applied Biosystems) with peak positions identified by using a set of X-rhodamine (ROX)-labeled MapMarker1000 molecular weight standards (BioVentures). The raw capillary electrophoresis data was processed using Attagraph software (Attagene).
Turning to `O=C1CCc2ccccc2O1`, the molecule was called inactive. As to `OCCOc1cccc(OCCO)c1`, the outcome was inactive.

For the molecule `COc1ccc(NC(=O)CC(C)=O)cc1`, the molecule was classed as inactive. As for `CCCCCC(CO)CCC` (stereo not given), the call was inactive. In the case of `O=C1O[C@@H]2[C@@H](O)[C@H](O)O[C@@H]2[C@H]1O` it was “inactive”; in that of `CC(C)=CCO`, “inactive”. `CCCC(C)C=O` (stereo not given): the result was inactive. In the case of `C=CCOc1nc(OCC=C)nc(OCC=C)n1`, the result was inactive. `CC(=O)C(C)=O`: the molecule was classed as inactive. `CN(C)c1ccc(O)c2c1C[C@H]1C[C@H]3[C@H](N(C)C)C(=O)C(C(N)=O)=C(O)[C@@]3(O)C(=O)C1=C2O`: the result was inactive. Turning to `COc1cc(C=O)ccc1OC(=O)C(C)C`, the call was inactive. Take `CCC(C)CCCC(C)(C)O` (stereo not given): the molecule was classed as inactive. With `CC(=O)OCCC(C)CC(C)(C)C` (stereo not given), the molecule was classed as inactive.

As to `CCN(CC)CCOC(=O)c1ccc(N)cc1`, the molecule was classed as inactive.

Regarding `O=C(O)COCCN1CCN(C(c2ccccc2)c2ccc(Cl)cc2)CC1` (stereo not given), the outcome was inactive. Turning to `CNC[C@H](O)c1cccc(O)c1`, the call was inactive. The same measure for `c1ccc2sc(SN(C3CCCCC3)C3CCCCC3)nc2c1`: “inactive”; for `CC(=O)/C=C/C1=C(C)CCCC1(C)C`: “inactive”; for `CC(C)C[C@H]1C(=O)N2CCC[C@H]2[C@]2(O)O[C@](NC(=O)[C@@H]3C=C4c5cccc6[nH]c(Br)c(c56)C[C@H]4N(C)C3)(C(C)C)C(=O)N12`: “inactive”. In the case of `CC(=O)c1c(C)cc(C(C)(C)C)cc1C` it was “inactive”. For `CCCCC(CC)COC(=O)/C=C\C(=O)OCC(CC)CCCC` (stereo not given), the molecule was called inactive. With `CC1(C)OC[C@@H]2O[C@@]3(C(=O)O)OC(C)(C)O[C@H]3[C@@H]2O1`, the result was inactive. Regarding `Cc1ccc2ccccc2n1`, the outcome was inactive.

For the molecule `Nc1ccc(S(=O)(=O)O)c(N)c1`, the call was inactive. `CCCCC(CC)COCCC#N` (stereo not given): the call was inactive.

In the case of `C[Si](O[Si](C)(C)C)O[Si](C)(C)C`, the call was inactive. In the case of `CC(C)OP(=O)(CP(=O)(OC(C)C)OC(C)C)OC(C)C` it was “inactive”. In the case of `C=CC(=O)OCC(O)COc1ccccc1` (stereo not given) it was “inactive”. With `CC[Si](OC(C)=O)(OC(C)=O)OC(C)=O`, the result was inactive. With `Clc1ccc(Cl)c(Cl)c1Cl`, the outcome was inactive. Regarding `CCCCOCCOCCOCCOCCO`, the molecule was called inactive. On to `COc1ccc(OC)c(OC)c1`, for which the outcome was inactive. In the case of `C=C(C)C(=O)O` it was “inactive”; in that of `CCc1ccc(C=O)cc1`, “inactive”; in that of `CCCCOCCOCCSC#N`, “inactive”. `CCN(CC)c1ccc2c(-c3ccccc3C(=O)O)c3ccc(=[N+](CC)CC)cc-3oc2c1`: the molecule was classed as inactive. Consider `C=O`, for which the call was inactive. As for `C=C(C)C(=O)Nc1ccc(Cl)c(Cl)c1`, the outcome was inactive. For the molecule `CC(=O)Nc1ccc(C)cc1C`, the call was inactive. `CN1[C@@H]2CC(OC(=O)[C@H](CO)c3ccccc3)C[C@H]1[C@@H]1O[C@@H]12` (stereo not given in full): the outcome was inactive.
